{
  "source": "paper PMC7862700",
  "about": "“An all-to-all approach to the identification of sequence-specific readers for epigenetic DNA modifications on cytosine”",
  "experiment_in_all_cases": "DAPPL (digital affinity profiling via proximity ligation, sequencing); 10 mM Tris-HCl pH 7.5, 50 mM NaCl, 1 mM DTT, 4% glycerol, room temperature, 30 min; GST-TFs on glutathione beads, 16-mer random dsDNA library, 0.1% formaldehyde crosslink after washing; high values mean tight binding",
  "details_in_all_cases": "protein: recombinant; tags: N-terminal GST; dsDNA, one strand shown",
  "key": {"GABPA": {"molecular_target": "T1, GABPA (Homo sapiens, UniProt Q06546 1-454)", "T1 sequence": "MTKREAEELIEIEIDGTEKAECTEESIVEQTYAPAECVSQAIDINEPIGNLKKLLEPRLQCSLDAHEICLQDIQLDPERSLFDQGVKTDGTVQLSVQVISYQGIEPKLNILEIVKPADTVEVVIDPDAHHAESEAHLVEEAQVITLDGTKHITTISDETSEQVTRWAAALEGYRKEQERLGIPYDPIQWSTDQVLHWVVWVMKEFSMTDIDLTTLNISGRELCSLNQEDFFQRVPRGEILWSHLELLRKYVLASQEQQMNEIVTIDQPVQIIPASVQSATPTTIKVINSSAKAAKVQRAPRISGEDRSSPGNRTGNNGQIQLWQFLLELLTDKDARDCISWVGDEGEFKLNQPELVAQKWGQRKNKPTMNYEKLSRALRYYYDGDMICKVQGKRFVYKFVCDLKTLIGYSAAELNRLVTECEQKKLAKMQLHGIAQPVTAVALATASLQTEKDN", "how_it_was_run": "(§1)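 Human transcription factors were made in yeast as GST fusions, captured on glutathione beads and barcoded with DNA. With a tag-only sample included, the pool was incubated with 200 nmole of a random double-stranded 16-mer DNA library in Tris/NaCl/DTT/glycerol buffer at room temperature for 30 min, then crosslinked with 0.1% formaldehyde after washing, ligated by proximity, amplified and sequenced. For binding signal, each hexamer's read frequency for a factor is divided by its frequency for the tag-only sample.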"}, "ERG": {"molecular_target": "T2, ERG (Homo sapiens, UniProt P11308 1-479)", "T2 sequence": "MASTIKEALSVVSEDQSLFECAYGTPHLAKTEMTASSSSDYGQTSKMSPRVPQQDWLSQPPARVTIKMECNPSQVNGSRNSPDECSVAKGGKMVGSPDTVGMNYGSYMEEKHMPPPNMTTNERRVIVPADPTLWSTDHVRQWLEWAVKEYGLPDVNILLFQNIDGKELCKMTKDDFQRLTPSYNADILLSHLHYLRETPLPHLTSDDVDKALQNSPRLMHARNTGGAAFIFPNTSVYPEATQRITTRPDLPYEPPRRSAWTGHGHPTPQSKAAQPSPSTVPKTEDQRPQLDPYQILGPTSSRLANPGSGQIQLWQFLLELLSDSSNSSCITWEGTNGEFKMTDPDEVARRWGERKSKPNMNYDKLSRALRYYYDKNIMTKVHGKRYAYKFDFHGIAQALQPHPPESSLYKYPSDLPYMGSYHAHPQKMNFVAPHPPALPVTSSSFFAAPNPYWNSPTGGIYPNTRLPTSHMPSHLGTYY", "how_it_was_run": "as §1"}, "ELF1": {"molecular_target": "ELF1 (Homo sapiens, UniProt P32519 1-619)", "sequence (P32519 whole entry)": "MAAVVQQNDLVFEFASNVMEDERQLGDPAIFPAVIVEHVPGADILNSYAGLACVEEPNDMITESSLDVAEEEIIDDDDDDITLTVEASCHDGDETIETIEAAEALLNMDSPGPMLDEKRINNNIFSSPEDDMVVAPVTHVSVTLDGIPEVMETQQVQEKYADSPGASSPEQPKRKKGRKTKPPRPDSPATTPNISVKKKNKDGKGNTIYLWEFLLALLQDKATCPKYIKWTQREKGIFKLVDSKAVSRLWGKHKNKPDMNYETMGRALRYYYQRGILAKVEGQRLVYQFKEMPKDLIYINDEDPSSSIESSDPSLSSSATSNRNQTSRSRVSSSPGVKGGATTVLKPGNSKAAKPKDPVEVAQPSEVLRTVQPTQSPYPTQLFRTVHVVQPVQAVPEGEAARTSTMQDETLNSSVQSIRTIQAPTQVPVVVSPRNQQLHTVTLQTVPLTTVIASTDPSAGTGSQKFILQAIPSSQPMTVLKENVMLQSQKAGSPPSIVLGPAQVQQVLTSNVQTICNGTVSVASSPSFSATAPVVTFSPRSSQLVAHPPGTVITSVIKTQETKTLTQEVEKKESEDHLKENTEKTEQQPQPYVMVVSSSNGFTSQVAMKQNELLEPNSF", "how_it_was_run": "as §1"}, "EHF": {"molecular_target": "T3, EHF (Homo sapiens, UniProt Q9NZC4 1-300)", "T3 sequence": "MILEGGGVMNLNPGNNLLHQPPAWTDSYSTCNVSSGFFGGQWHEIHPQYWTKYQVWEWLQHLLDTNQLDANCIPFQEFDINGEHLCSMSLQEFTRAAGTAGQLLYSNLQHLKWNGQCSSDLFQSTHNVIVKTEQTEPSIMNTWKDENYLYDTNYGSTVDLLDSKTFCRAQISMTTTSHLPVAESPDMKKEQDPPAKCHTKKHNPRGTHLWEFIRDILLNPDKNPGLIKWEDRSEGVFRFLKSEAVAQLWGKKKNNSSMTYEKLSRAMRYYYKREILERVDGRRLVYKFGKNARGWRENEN", "how_it_was_run": "as §1"}, "SPIB": {"molecular_target": "SPIB (Homo sapiens, UniProt Q01892 1-262)", "sequence (Q01892 whole entry)": "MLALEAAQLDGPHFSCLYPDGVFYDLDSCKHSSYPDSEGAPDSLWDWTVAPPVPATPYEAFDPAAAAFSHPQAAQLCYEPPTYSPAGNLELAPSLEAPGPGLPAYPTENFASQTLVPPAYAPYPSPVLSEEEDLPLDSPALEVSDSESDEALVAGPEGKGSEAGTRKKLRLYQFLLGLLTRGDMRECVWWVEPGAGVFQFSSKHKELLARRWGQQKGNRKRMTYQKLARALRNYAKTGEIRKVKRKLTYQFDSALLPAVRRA", "how_it_was_run": "as §1"}, "ELK3": {"molecular_target": "T4, ELK3 (Homo sapiens, UniProt P41970 1-407)", "T4 sequence": "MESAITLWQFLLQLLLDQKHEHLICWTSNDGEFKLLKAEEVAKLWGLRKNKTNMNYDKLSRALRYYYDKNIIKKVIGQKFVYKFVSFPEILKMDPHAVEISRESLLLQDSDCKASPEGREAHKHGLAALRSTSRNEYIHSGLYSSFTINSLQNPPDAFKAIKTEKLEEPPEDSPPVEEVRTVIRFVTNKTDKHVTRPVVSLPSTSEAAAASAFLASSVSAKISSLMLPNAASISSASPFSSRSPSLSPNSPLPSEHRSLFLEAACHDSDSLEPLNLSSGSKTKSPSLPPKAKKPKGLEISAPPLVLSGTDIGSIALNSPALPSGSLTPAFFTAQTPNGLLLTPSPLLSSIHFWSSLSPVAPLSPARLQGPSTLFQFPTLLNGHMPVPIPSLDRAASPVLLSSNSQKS", "how_it_was_run": "as §1"}, "ETV5": {"molecular_target": "ETV5 (Homo sapiens, UniProt P41161 1-510)", "sequence (P41161 whole entry)": "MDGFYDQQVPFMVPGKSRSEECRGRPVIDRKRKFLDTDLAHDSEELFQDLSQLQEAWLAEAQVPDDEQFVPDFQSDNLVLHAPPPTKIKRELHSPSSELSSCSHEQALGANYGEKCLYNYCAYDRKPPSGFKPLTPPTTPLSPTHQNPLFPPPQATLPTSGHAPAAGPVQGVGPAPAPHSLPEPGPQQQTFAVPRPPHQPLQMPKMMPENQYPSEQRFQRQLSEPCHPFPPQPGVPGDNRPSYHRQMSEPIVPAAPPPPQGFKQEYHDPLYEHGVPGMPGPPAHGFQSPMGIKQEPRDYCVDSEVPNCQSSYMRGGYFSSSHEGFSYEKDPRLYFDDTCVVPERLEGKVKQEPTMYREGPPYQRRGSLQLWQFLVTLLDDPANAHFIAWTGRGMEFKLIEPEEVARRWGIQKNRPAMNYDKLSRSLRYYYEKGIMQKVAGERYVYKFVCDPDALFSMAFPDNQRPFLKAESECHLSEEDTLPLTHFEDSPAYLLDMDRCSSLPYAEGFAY", "how_it_was_run": "as §1"}, "SPIC": {"molecular_target": "T5, SPIC (Homo sapiens, UniProt Q8N5J4 1-248)", "T5 sequence": "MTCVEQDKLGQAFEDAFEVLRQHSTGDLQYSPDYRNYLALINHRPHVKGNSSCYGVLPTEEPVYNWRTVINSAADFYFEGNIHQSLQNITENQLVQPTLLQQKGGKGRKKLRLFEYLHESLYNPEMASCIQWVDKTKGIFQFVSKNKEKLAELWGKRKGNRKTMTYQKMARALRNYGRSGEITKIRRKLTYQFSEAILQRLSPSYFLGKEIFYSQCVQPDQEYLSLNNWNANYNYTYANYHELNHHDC", "how_it_was_run": "as §1"}, "ELF3": {"molecular_target": "T6, ELF3 (Homo sapiens, UniProt P78545 1-371)", "T6 sequence": "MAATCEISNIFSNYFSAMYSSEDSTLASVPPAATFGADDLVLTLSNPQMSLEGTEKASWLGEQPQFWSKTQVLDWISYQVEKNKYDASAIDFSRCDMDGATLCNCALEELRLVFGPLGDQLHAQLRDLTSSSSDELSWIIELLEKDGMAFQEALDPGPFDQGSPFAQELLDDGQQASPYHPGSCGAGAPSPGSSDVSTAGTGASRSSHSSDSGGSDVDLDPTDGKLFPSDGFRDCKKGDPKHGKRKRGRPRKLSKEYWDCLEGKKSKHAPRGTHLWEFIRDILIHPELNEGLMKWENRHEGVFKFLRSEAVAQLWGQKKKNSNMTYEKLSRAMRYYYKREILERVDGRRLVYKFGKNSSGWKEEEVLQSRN", "how_it_was_run": "as §1"}, "ETV1": {"molecular_target": "ETV1 (Homo sapiens, UniProt P50549 1-477)", "sequence (P50549 whole entry)": "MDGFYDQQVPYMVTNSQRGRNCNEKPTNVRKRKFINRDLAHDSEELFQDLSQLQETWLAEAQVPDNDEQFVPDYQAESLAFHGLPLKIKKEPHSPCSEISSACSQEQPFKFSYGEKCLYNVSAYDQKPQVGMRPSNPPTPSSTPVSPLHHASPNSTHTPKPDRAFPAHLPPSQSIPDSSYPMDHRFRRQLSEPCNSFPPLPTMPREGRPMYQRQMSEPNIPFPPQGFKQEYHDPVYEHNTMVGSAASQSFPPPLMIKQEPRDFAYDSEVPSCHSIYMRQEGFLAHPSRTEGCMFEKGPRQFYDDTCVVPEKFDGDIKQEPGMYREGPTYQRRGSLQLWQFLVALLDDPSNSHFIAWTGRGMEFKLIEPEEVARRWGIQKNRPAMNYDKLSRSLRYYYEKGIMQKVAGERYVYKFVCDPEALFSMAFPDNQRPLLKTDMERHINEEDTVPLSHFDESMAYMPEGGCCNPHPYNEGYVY", "how_it_was_run": "as §1"}, "ERF": {"molecular_target": "T7, ERF (Homo sapiens, UniProt P50548 1-548)", "T7 sequence": "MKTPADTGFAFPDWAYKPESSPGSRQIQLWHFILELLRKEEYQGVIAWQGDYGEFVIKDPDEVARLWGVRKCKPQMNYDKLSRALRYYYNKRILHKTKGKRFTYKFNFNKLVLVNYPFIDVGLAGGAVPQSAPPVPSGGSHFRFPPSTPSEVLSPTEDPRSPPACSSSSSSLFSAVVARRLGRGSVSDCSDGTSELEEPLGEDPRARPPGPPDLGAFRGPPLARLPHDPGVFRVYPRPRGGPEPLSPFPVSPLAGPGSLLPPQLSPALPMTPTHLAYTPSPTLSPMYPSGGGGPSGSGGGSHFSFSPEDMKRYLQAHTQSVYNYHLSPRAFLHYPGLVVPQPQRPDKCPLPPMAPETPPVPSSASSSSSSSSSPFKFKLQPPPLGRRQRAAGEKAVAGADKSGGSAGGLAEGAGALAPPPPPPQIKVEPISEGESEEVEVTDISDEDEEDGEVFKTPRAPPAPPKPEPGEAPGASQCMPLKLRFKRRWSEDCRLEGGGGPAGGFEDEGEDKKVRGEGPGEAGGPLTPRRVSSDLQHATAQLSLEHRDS", "how_it_was_run": "as §1"}, "ETV3L": {"molecular_target": "T8, ETV3L (Homo sapiens, UniProt Q6ZN32 1-361)", "T8 sequence": "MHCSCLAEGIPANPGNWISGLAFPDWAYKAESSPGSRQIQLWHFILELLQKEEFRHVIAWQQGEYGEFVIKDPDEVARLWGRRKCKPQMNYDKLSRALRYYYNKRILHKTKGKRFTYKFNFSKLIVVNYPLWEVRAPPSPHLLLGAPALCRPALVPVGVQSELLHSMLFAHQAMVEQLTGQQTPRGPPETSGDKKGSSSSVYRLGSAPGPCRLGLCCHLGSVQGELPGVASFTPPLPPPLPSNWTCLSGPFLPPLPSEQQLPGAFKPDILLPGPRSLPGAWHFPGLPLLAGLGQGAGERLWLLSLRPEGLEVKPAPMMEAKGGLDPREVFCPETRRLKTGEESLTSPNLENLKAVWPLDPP", "how_it_was_run": "as §1"}, "ETS2": {"molecular_target": "T9, ETS2 (Homo sapiens, UniProt P15036 1-469)", "T9 sequence": "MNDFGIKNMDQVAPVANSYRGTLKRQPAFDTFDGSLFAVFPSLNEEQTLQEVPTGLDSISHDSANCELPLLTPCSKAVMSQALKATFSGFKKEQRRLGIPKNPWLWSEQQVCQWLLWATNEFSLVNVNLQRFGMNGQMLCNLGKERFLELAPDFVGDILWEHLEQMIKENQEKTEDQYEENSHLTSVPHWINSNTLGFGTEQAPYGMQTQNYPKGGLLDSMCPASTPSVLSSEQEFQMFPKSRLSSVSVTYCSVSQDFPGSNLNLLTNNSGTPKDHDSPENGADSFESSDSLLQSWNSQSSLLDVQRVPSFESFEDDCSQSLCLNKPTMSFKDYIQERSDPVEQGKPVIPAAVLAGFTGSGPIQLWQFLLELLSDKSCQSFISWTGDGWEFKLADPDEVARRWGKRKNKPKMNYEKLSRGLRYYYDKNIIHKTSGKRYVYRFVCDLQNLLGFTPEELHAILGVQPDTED", "how_it_was_run": "as §1"}, "ETV7": {"molecular_target": "T10, ETV7 (Homo sapiens, UniProt Q9Y603 1-341)", "T10 sequence": "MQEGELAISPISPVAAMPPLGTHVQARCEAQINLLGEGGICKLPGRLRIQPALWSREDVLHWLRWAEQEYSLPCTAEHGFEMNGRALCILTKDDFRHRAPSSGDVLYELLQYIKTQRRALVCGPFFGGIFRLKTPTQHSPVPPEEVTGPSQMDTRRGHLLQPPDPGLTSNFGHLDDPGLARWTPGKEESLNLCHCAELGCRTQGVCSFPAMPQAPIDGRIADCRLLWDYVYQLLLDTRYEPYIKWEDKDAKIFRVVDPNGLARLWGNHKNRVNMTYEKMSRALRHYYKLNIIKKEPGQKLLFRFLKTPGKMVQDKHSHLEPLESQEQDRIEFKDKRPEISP", "how_it_was_run": "as §1"}, "ETV6": {"molecular_target": "ETV6 (Homo sapiens, UniProt P41212 1-452)", "sequence (P41212 whole entry)": "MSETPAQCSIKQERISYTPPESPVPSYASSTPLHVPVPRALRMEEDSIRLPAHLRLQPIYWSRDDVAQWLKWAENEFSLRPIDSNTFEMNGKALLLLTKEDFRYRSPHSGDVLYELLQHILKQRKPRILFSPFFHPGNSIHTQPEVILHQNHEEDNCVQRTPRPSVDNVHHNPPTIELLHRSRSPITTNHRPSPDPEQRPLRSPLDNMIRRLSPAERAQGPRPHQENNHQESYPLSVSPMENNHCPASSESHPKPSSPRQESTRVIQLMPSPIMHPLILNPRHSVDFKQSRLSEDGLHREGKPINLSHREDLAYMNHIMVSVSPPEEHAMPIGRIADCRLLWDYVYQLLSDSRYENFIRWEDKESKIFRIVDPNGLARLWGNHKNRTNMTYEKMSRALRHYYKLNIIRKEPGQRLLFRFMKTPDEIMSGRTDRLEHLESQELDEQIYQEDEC", "how_it_was_run": "as §1"}},
  "data": [
    {"sequence": "ATAGGC", "values": [
      {"measurement": "binding signal", "setting": "GABPA", "value": "1.01 fold enrichment (6-mer frequency, TF over GST control)"},
      {"measurement": "binding signal", "setting": "ERG", "value": "1.01 fold enrichment (6-mer frequency, TF over GST control)"},
      {"measurement": "binding signal", "setting": "ELF1", "value": "1.03 fold enrichment (6-mer frequency, TF over GST control)"},
      {"measurement": "binding signal", "setting": "EHF", "value": "1.04 fold enrichment (6-mer frequency, TF over GST control)"},
      {"measurement": "binding signal", "setting": "SPIB", "value": "1.11 fold enrichment (6-mer frequency, TF over GST control)"},
      {"measurement": "binding signal", "setting": "ELK3", "value": "1.02 fold enrichment (6-mer frequency, TF over GST control)"},
      {"measurement": "binding signal", "setting": "ETV5", "value": "1.1 fold enrichment (6-mer frequency, TF over GST control)"},
      {"measurement": "binding signal", "setting": "SPIC", "value": "1.06 fold enrichment (6-mer frequency, TF over GST control)"},
      {"measurement": "binding signal", "setting": "ELF3", "value": "1.07 fold enrichment (6-mer frequency, TF over GST control)"},
      {"measurement": "binding signal", "setting": "ETV1", "value": "1.01 fold enrichment (6-mer frequency, TF over GST control)"},
      {"measurement": "binding signal", "setting": "ERF", "value": "1.04 fold enrichment (6-mer frequency, TF over GST control)"},
      {"measurement": "binding signal", "setting": "ETV3L", "value": "1.02 fold enrichment (6-mer frequency, TF over GST control)"},
      {"measurement": "binding signal", "setting": "ETS2", "value": "1.01 fold enrichment (6-mer frequency, TF over GST control)"},
      {"measurement": "binding signal", "setting": "ETV7", "value": "1.01 fold enrichment (6-mer frequency, TF over GST control)"},
      {"measurement": "binding signal", "setting": "ETV6", "value": "1.04 fold enrichment (6-mer frequency, TF over GST control)"}
    ]}
  ]
}
